About 83,000 compounds went through this panel and 20% of them were active in at least one assay; those are over-represented in the sample as a whole.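 Assay: single dose, 48 h. Readout: percent growth (0 = no net growth; negative = cell death). Active: <10.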 The source made the active and inactive calls.
Key:
Test in all cases: NCI-60 one-dose screen, 48 h (100 = growth as untreated, 0 = no growth, -100 = all killed)
Conditions in all cases: 10 µM
T-47D breast = system: T-47D breast
BT-549 breast = system: BT-549 breast
MDA-MB-435 melanoma = system: MDA-MB-435 melanoma
SW-620 colon = system: SW-620 colon
MCF7 breast = system: MCF7 breast
HCT-116 colon = system: HCT-116 colon
HCC-2998 colon = system: HCC-2998 colon
KM12 colon = system: KM12 colon
MDA-MB-468 breast = system: MDA-MB-468 breast

Measured: growth

CCCn1c(=O)c2[nH]c(-c3ccc(OCc4nc5ccc(C#N)cc5[nH]4)cc3)nc2n(CCC)c1=O
active: MCF7 breast -48.9%
inactive: T-47D breast 35.7% | BT-549 breast 92.6% | MDA-MB-435 melanoma 97.5% | SW-620 colon 80.5% | HCT-116 colon 58.2% | HCC-2998 colon 95.3% | KM12 colon 75.5%

CCCn1c(=O)c2[nH]c(-c3ccc(OCc4nc5ccc(C(F)(F)F)cc5[nH]4)cc3)nc2n(CCC)c1=O
inactive: T-47D breast 33.2% | BT-549 breast 41.7% | MDA-MB-435 melanoma 63% | SW-620 colon 70% | MCF7 breast 28.3% | HCT-116 colon 25.2% | HCC-2998 colon 76.7% | KM12 colon 55.5%

Cc1ccc(-c2nc3ccc(C(=O)N=Nc4c(O)[nH]c5ccc(Br)cc45)cc3[nH]2)cc1
active: SW-620 colon 7.03%
inactive: T-47D breast 84.7% | BT-549 breast 138% | MDA-MB-435 melanoma 57.9% | MCF7 breast 21.7% | HCT-116 colon 26.3% | HCC-2998 colon 20.5% | KM12 colon 32.6%

O=C(Nc1cccc(-c2cn(-c3ccc4oc(=O)ccc4c3)nn2)c1)Nc1cc(C(F)(F)F)cc(C(F)(F)F)c1
inactive: MDA-MB-435 melanoma 49% | SW-620 colon 56.6% | MCF7 breast 17% | HCT-116 colon 29.1% | HCC-2998 colon 33.1% | KM12 colon 33.2%
active: T-47D breast -0.405% | BT-549 breast 3.59%

COc1ccc(-c2ccc(/C=N/NC(=O)c3[nH]c4ccc(Br)cc4c3-c3ccccc3)o2)cc1
inactive: T-47D breast 37.4% | BT-549 breast 75.6% | SW-620 colon 32.4% | MCF7 breast 10.3% | HCT-116 colon 18.3% | HCC-2998 colon 63% | KM12 colon 39.8%
active: MDA-MB-435 melanoma -45.1%

O=c1[nH]c2ccc(Cl)cc2cc1CSc1ccc(Nc2nccc(-c3ccc(Cl)cc3)n2)cc1
active: SW-620 colon 3.61% | MCF7 breast 5.48%
inactive: T-47D breast 78.9% | BT-549 breast 81.7% | MDA-MB-435 melanoma 47% | HCT-116 colon 32.9% | HCC-2998 colon 67% | KM12 colon 31.4%

CCOC(=O)C1NN(c2ccc(S(N)(=O)=O)cc2)c2nc3nc(-c4cccs4)cc(-c4cccs4)c3c(=O)n21 (stereo not drawn)
inactive: T-47D breast 85.4% | BT-549 breast 50.1% | MDA-MB-435 melanoma 106% | SW-620 colon 93.1% | MCF7 breast 74.2% | HCT-116 colon 81.2% | HCC-2998 colon 107% | KM12 colon 69.7%

O=S(=O)(Nc1ncccn1)c1ccc(-n2c(-c3ccc(Br)cc3)nc(-c3ccccc3)c2-c2ccccc2)cc1
active: T-47D breast 2.77% | BT-549 breast 8.3%
inactive: MDA-MB-435 melanoma 42.7% | SW-620 colon 48.5% | MCF7 breast 28.6% | HCT-116 colon 34.5% | HCC-2998 colon 39.7% | KM12 colon 27.7%

COc1ccc2[nH]c(=O)c(CSc3ccc(Nc4nccc(-c5ccc(Cl)cc5)n4)cc3)cc2c1
inactive: T-47D breast 78.6% | BT-549 breast 104% | MDA-MB-435 melanoma 111% | SW-620 colon 105% | MCF7 breast 84.5% | HCT-116 colon 78.9% | HCC-2998 colon 115% | KM12 colon 102%

C#CCNC(=O)[C@]12CCC(C)(C)C[C@H]1C1=CC[C@@H]3[C@@](C)(CCC#N)[C@H](C(=C)C)CC[C@@]3(C)[C@]1(C)CC2
inactive: T-47D breast 28% | BT-549 breast 75.6% | MDA-MB-435 melanoma 72.2% | SW-620 colon 74.1% | MCF7 breast 34% | HCT-116 colon 27.2% | HCC-2998 colon 75.4% | KM12 colon 54.8% | MDA-MB-468 breast 34.7%

O=C(NO)c1ccc(CNC(=O)[C@H]2Cc3c([nH]c4ccccc34)[C@H](c3ccccc3)N2)cc1
active: T-47D breast -17.7% | MDA-MB-435 melanoma 5.21% | SW-620 colon -43.7% | MDA-MB-468 breast -6.19%
inactive: BT-549 breast 55.4% | MCF7 breast 14.4% | HCT-116 colon 10.1% | HCC-2998 colon 16.9% | KM12 colon 31.1%

CCOc1ccc(/C=N/NC(=O)Cn2nc(Cc3ccc([N+](=O)[O-])cc3)c3onc(C)c3c2=O)cc1
inactive: BT-549 breast 55.2% | MDA-MB-435 melanoma 49.7% | SW-620 colon 15.2% | HCC-2998 colon 29% | KM12 colon 51.3%
active: T-47D breast 8.58% | MCF7 breast 9.23% | HCT-116 colon -26% | MDA-MB-468 breast -30.7%

O=C1CCC(N2Cc3cc(CC(=O)Nc4ccc(N5CCCCC5)cc4)ccc3C2=O)C(=O)N1 (stereo not drawn)
active: BT-549 breast -9.03% | MDA-MB-468 breast -16.4%
inactive: T-47D breast 14.1% | MDA-MB-435 melanoma 70.5% | SW-620 colon 24% | MCF7 breast 59.7% | HCT-116 colon 102% | HCC-2998 colon 34.7% | KM12 colon 41.1%

COc1ccc(OC)c(-c2cc(-c3c[nH]c4ccccc34)nc(N)c2C#N)c1
active: T-47D breast 0.648% | BT-549 breast -25.4% | MDA-MB-435 melanoma -5.04% | SW-620 colon 6.61% | MCF7 breast 3.84% | HCT-116 colon -45.8% | HCC-2998 colon -37.1% | KM12 colon -27.6% | MDA-MB-468 breast -9.53%

CCCCCCCCCCCCCCCCCCCC(=O)NCCc1c[nH]c2ccc(OC(=O)CCCC(=O)OCCOOCCOOCCOOCCOOCCOOCCOOCCOOCCOOCCOOCCOOCCOOCCOC)cc12
inactive: T-47D breast 22.4% | MDA-MB-435 melanoma 82.7% | SW-620 colon 83% | MCF7 breast 24.3% | HCT-116 colon 32.7% | HCC-2998 colon 87.8% | KM12 colon 35.7% | MDA-MB-468 breast 85.6%
active: BT-549 breast -20.2%

CCCS(=O)(=O)c1oc(-c2ccc(F)cc2)nc1S(=O)(=O)c1ccc(F)cc1
active: T-47D breast -67.9% | BT-549 breast -32.1% | MDA-MB-435 melanoma -80.3% | SW-620 colon -77.6% | MCF7 breast -65.7% | HCT-116 colon 3.42% | HCC-2998 colon -59.8% | MDA-MB-468 breast -91.4%
inactive: KM12 colon 41.8%

COc1cc2c3c(n(CCCn4ccnc4)c(=O)c2cc1OC)-c1nc2c(cc1C3=O)OCO2
inactive: T-47D breast 21.8% | BT-549 breast 29.6% | MDA-MB-435 melanoma 52.2% | SW-620 colon 37% | HCT-116 colon 30.4% | HCC-2998 colon 72.2% | KM12 colon 59.6%
active: MCF7 breast 7.42% | MDA-MB-468 breast -29.8%

CN1CCCN(Cc2ccc(C(=O)Nc3cccc(Nc4ccc5cc(O)ccc5n4)c3)cc2C(F)(F)F)CC1
inactive: T-47D breast 88.7% | BT-549 breast 98% | MDA-MB-435 melanoma 37.9% | KM12 colon 25.8%
active: SW-620 colon -25.8% | MCF7 breast -22.8% | HCT-116 colon 3.55% | HCC-2998 colon -15.1% | MDA-MB-468 breast 5.76%

COc1ccc(OC)c(/C=N/NC(=O)c2ccc3nc(-c4ccc(Cl)cc4)[nH]c3c2)c1
inactive: T-47D breast 38.2% | BT-549 breast 74.3% | MDA-MB-435 melanoma 85.7% | SW-620 colon 92% | MCF7 breast 51.9% | HCT-116 colon 56.9% | HCC-2998 colon 85.4% | KM12 colon 76.7% | MDA-MB-468 breast 69.6%

Nc1nc(-c2ccccc2)cc(-c2cc3ccccc3nc2Cl)n1
inactive: T-47D breast 73.7% | BT-549 breast 82.2% | MDA-MB-435 melanoma 94.9% | SW-620 colon 62.7% | MCF7 breast 18.4% | HCT-116 colon 33.7% | HCC-2998 colon 103% | KM12 colon 71.7% | MDA-MB-468 breast 77%

Cc1cc(=O)oc2cc(OCCCCOc3ccc(/C=C/C(=O)Nc4cccc(Cl)c4)cc3)ccc12
active: MDA-MB-468 breast 3.36%
inactive: T-47D breast 24.5% | BT-549 breast 41% | MDA-MB-435 melanoma 64.2% | SW-620 colon 61.9% | MCF7 breast 50.8% | HCT-116 colon 79.7% | HCC-2998 colon 94.2% | KM12 colon 72.5%

O=C(Nc1ccc(Cl)c([N+](=O)[O-])c1)Nc1ccc(Cl)c([N+](=O)[O-])c1
active: T-47D breast 1.86% | BT-549 breast -11.6% | MCF7 breast -5.85% | HCT-116 colon 9.36% | KM12 colon 5.87% | MDA-MB-468 breast -27.2%
inactive: MDA-MB-435 melanoma 13.3% | SW-620 colon 18.7% | HCC-2998 colon 12.7%

CCOC(=O)C1=C(N)N(c2ccc(Cl)cc2)C2=C(C(=O)CC(C)(C)C2)C1c1ccc(N2CCOCC2)cc1 (stereo not drawn)
inactive: T-47D breast 90.8% | BT-549 breast 23.8% | MDA-MB-435 melanoma 101% | SW-620 colon 107% | MCF7 breast 93.2% | HCT-116 colon 99.2% | HCC-2998 colon 103% | KM12 colon 107% | MDA-MB-468 breast 84.2%

O=C(Nc1ccc(I)cc1)Nc1nc2ccc([N+](=O)[O-])cc2s1
active: T-47D breast -85.9% | BT-549 breast -99.6% | MDA-MB-435 melanoma -96.1% | SW-620 colon -80.4% | MCF7 breast -93.6% | HCT-116 colon -100% | HCC-2998 colon -95.6% | KM12 colon -93.3% | MDA-MB-468 breast -97.2%

Cc1ccc(/C=C/C(=O)c2ccc(NC(=O)CSc3nnc(-c4c[nH]c5ccccc45)n3-c3ccccc3)cc2)cc1
active: MCF7 breast 8.55% | HCT-116 colon -40.2%
inactive: T-47D breast 54.2% | BT-549 breast 95.7% | MDA-MB-435 melanoma 72.8% | SW-620 colon 90.1% | HCC-2998 colon 83.8% | KM12 colon 78.7% | MDA-MB-468 breast 85.7%

CCN1CCN(Cc2ccc(NC(=O)c3cccc(-n4cc(-c5ccc(NC(C)=O)nc5)nn4)c3)cc2C(F)(F)F)CC1
active: MDA-MB-435 melanoma -39.8%
inactive: T-47D breast 100% | BT-549 breast 144% | SW-620 colon 109% | MCF7 breast 70.4% | HCT-116 colon 86.3% | HCC-2998 colon 115% | KM12 colon 22.9% | MDA-MB-468 breast 74%

COc1ccc(C(=O)/C=C/c2cc(F)cc(C(F)(F)F)c2)cc1S(N)(=O)=O
active: T-47D breast 6.93% | BT-549 breast -73% | MDA-MB-435 melanoma -56.2% | SW-620 colon -90.6% | MCF7 breast -90.6% | HCT-116 colon -55% | HCC-2998 colon -89.6% | KM12 colon -82.4% | MDA-MB-468 breast -93.2%

CN1CCN(c2ccc(Nc3nc(NCCCNC(=O)c4ccc(Cl)cc4)c4sccc4n3)cc2)CC1
inactive: T-47D breast 41.9% | BT-549 breast 80.1% | MDA-MB-435 melanoma 86.2% | SW-620 colon 93% | MCF7 breast 49.1% | HCT-116 colon 15.1% | HCC-2998 colon 91.3% | KM12 colon 68.7% | MDA-MB-468 breast 68.3%

Reference: PubChem BioAssay (NCI)
